Reference: PubChem BioAssay (EPA / NIEHS)
Some compounds were tested as several samples or in several runs, with calls that do not always agree. The source made the active and inactive calls. How the source made its calls: active means hit-call score of the fitted dose curve at least 0.9, where 1 is the maximum; inactive means score below 0.9.

test: ATG_M_32_CIS: Attagene CIS-FACTORIAL HepG2 Assay for M32 Transcription Factor (Internal Marker) (AID 2282949); conditions: HepG2 Attagene cis-factorial M32 reporter, mRNA; actives raise or lower the signal;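 further: background control marker of the multiplexed CIS panel rather than a real target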
Protocol: ATG_CIS is a cell-based, multiplexed-readout assay that uses HepG2, a human liver cell line, with measurements taken at 24 hours after chemical dosing in a 24-well plate.ATG_M_32_CIS is one of 52 assay component(s) measured or calculated from the ATG_CIS assay. It is designed to make measurements of mRNA induction, a form of inducible reporter, as detected with fluorescence intensity signals by Reverse transcription polymerase chain reaction (RT-PCR) and Capillary electrophoresis technology.Data from the assay component ATG_M_32_CIS was analyzed into 1 assay endpoint. This assay endpoint, ATG_M_32_CIS, was analyzed with bidirectional fitting relative to DMSO as the negative control and baseline of activity. Using a type of inducible reporter, measures of mRNA for gain or loss-of-signal activity can be used to understand the background control at the transcription factor-level as they relate to the gene . Furthermore, this assay endpoint can be referred to as a secondary readout, because this assay has produced multiple assay endpoints where this one serves a background control function. To generalize the intended target to other relatable targets, this assay endpoint is annotated to the background measurement intended target family, where the subfamily is internal marker.
Human liver HepG2 cells are transiently transfected with multiple reporter transcription units (MRTUs) in 6-well plates using FuGene 6 reagent (Roche; 3 ml FuGene/1 mg DNA). The MRTU constructs are regulated by a cis-regulating element (promoter). […] A major difference between the CIS and TRANS system is that in CIS activities of endogenous TFs are measured, whereas the TRANS assay evaluates changes in activities of exogenous, chimeric NR-Gal4 proteins. […] At the end of 24 hour incubation, total RNA was isolated using TriZol reagent (Invitrogen). The isolated RNA is then reverse-transcribed using oligo(dT) primer and Mo-MLV reverse transcriptase (Invitrogen) with DNAse I (Ambion) treatment for 30 min. The one-tenth of the produced cDNA was amplified by PCR using Taq DNA polymerase (Invitrogen) and two reporter sequence-specific primers. The PCR products were fluorescently labeled by primer extension with 6-arboxyfluorescein (6-FAM) 5'-labeled reporter sequence-specific primer (2 min at 95 C, 20 s at 68 C and 10 min at 72 C) and these products were digested with 5U of HpaI (New England Biolabs) for 2h at 37 C. The fragments were purified using Qiaquick PCR columns (Qiagen), analyzed on an ABI 3130xL genetic analyzer (Applied Biosystems) with peak positions identified by using a set of X-rhodamine (ROX)-labeled MapMarker1000 molecular weight standards (BioVentures). The raw capillary electrophoresis data was processed using Attagraph software (Attagene).

SMILES | outcome | AC50
O=C(O)C(F)(F)OC(F)(F)C(F)(F)OC(F)(F)C(F)(F)OC(F)(F)C(F)(F)C(F)(F)C(F)(F)F | inactive | 
CC(C)(C)c1ccc(O)c(O)c1 | inactive | 
Nc1ccc(O)c(C(=O)O)c1 | inactive | 
O=P(O)(O)CCC(F)(F)C(F)(F)C(F)(F)C(F)(F)C(F)(F)C(F)(F)F | inactive | 
CC(C)CCOCCC(C)C | inactive | 
Nc1ccn([C@@H]2O[C@H](CO)[C@@H](O)C2O)c(=O)n1 (stereo not given in full) | inactive | 
C[C@]12CC[C@@H]3c4ccc(O)cc4CC[C@H]3[C@@H]1CC[C@@H]2OC(=O)CCC1CCCC1 |  | 164 µM (active)
c1ccc2c(c1)CCC2 | inactive | 
O=C1OC(=O)c2cc(-c3ccc4c(c3)C(=O)OC4=O)ccc21 | inactive | 
CC1COCc2cc3c(cc21)C(C)(C)C(C)C3(C)C (stereo not given) |  | 163 µM (active)
CC=O | inactive | 
C=CC(C)(CCC=C(C)C)OC(C)=O (stereo not given) | inactive | 
C=Cc1ccc(O)c(OC)c1 | inactive | 
CN(C)CCOC(c1ccccc1)c1ccccc1 | inactive | 
c1ccc(CNc2ncnc3c2ncn3C2CCCCO2)cc1 (stereo not given) | inactive | 
CCc1ccccc1O | inactive | 
CC1=NN(c2ccccc2)C(=O)C1 | inactive | 
CCCCCCCCCCCCCCC | inactive | 
CCN(CC)CC | inactive | 
O=C1Cc2ccccc2N1c1c(Cl)cccc1Cl | inactive | 

SMILES | outcome | AC50
Cc1cc(Cc2cc(C)cc(C(C)(C)C)c2O)c(O)c(C(C)(C)C)c1 |  | 100 µM (active)
O=C1c2ccccc2C(=O)c2c(O)c(O)cc(O)c21 | inactive | 
Cc1ccc(C(=O)c2ccccc2)cc1 | inactive | 
C=C(c1ccc(C(=O)O)cc1)c1cc2c(cc1C)C(C)(C)CCC2(C)C | inactive | 32.2 µM (active)
CCCCC(CC)C(=O)OCCOCCOCCOCCOC(=O)C(CC)CCCC (stereo not given) | inactive | 
O=C(CCCN1CCC(O)(c2ccc(Cl)cc2)CC1)c1ccc(F)cc1 |  | 62.4 µM (active)
Oc1c(Cl)ccc(Cl)c1Cl | inactive | 
COCN(COC)c1nc(N(COC)COC)nc(N(COC)COC)n1 | inactive | 
O=S(=O)(c1ccc(OCc2ccccc2)cc1)c1ccccc1O | inactive | 
O=C1c2ccc(O)c(O)c2C(=O)c2c(O)ccc(O)c21 | inactive | 
CCCCc1oc2ccccc2c1C(=O)c1cc(I)c(OCCN(CC)CC)c(I)c1 |  | 127 µM (active)
CCC(=O)O | inactive | 
CC[N+](CC)(CC)Cc1ccccc1 | inactive | 
C=COC(=O)C(C)(C)CCCCCC | inactive | 
FC(OC(F)(F)C(F)(F)C(F)(F)F)C(F)(F)F (stereo not given) | inactive | 
CC1CNCC(C)O1 (stereo not given) | inactive | 
CCCCCCCCCCCC(=O)NCCCN(C)C | inactive | 
Cc1ccc(N=Nc2c(O)ccc3ccccc23)c(C)c1 | inactive | 
Cc1cc(=O)oc2cc(O)ccc12 | inactive | 
